# PubChem BioAssay (NCATS)
# Records with an inconclusive call do not appear. Entries that show only a call come without a potency. Unmarked numbers belong to inactive results. The source made the active and inactive calls. Calls follow the shape of the dose curve; as a rule, active = well fitted curve in the direction sought with a large enough effect; inconclusive = small, poorly fitted or top-dose-only effect, or another doubt; inactive = no such curve, though single readings can be large; an effect the other way counts as inactive or inconclusive.
# Key:
# [1] = target: Cellular tumor antigen p53 (Homo sapiens) (UniProt P04637); experiment: Primary qHTS for small molecule compounds that upregulate eGFP-tagged delta133p53alpha (in N-terminal) cells. (AID 2060322); conditions: NCI-H358 eGFP-delta133p53alpha fluorescence, 24 h; activation: hits give high values; also: nearly all actives have a fitted effect of over 75% in size; also: potency is read from the fitted curve at half-maximal effect; as to activation: series mostly up to about 56 µM
# Summary of the method: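 NCI-H358 cells pre-induced 24 h with 10 ng/ml doxycycline to express N-terminal eGFP-delta133p53alpha, then dosed 24 h at 37C without doxycycline; fixed, Hoechst-stained, GFP intensity by laser scanning cytometry, normalized to DMSO (0%) and 57.5 uM 5-azacytidine (100%).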
# [2] = target: Aldehyde dehydrogenase, mitochondrial (Homo sapiens) (UniProt P05091); experiment: qHTS for Inhibitors of the Aldehyde Dehydrogenase Family (ALDH2) Primary screen (AID 2061308); also: nearly all actives have a fitted effect of over 55% in size
# [3] = target: Retinaldehyde dehydrogenase 3 (Homo sapiens) (UniProt P47895); experiment: qHTS for Inhibitors of the Aldehyde Dehydrogenase Family (ALDH1A3) Primary screen (AID 2061315)
# Cellular tumor antigen p53 (Homo sapiens), sequence (P04637 whole entry, looked up): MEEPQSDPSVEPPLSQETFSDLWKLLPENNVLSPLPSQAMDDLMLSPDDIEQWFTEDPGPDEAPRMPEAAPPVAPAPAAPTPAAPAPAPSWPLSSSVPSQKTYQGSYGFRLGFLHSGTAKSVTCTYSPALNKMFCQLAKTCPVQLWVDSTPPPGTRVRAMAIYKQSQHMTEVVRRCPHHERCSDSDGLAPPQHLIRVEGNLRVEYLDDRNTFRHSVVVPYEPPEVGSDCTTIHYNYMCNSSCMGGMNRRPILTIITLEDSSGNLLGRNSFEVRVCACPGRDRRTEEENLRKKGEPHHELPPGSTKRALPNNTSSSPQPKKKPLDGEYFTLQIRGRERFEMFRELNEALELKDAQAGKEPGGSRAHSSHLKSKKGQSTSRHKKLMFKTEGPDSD
Compound,activation [1],Potency [2],Potency [3],Potency [1],"activity change, negative = inhibition [2]","activity change, negative = inhibition [3]"
COc1cc2oc(-c3ccc(O)cc3O)cc2c(OC)c1CC=C(C)C,9.82%,inactive,inactive,,,
COc1cc(O)c([C@@H](CC(=O)N2CC(C)CC(C)C2)c2ccc3c(c2)OCO3)c(OC)c1 (stereo partly specified),28.3%,inactive,inactive,,,
C=C1C(=O)O[C@@H]2C/C(C)=C\C(=O)/C=C(\C)[C@@H](OC(=O)/C(C)=C\C)[C@H](O)[C@@H]12,,inactive,inactive,5.88 µM (active),,
COc1cccc(Cn2ncc3c4sc(S(C)=O)cc4n(C)c3c2=O)c1 (stereo unspecified),7.67%,inactive,inactive,,,
C[C@@H]1O[C@@H](O[C@H]2[C@H](OC(=O)[C@]34CCC(C)(C)C[C@H]3C3=CCC5[C@@]6(C)CC[C@H](O[C@@H]7O[C@H](CO[C@@H]8OC[C@H](O)[C@H](O)[C@H]8O)[C@@H](O)[C@H](O)[C@H]7O)C(C)(C)C6CC[C@@]5(C)[C@]3(C)C[C@H]4O)OC[C@@H](O)[C@@H]2O)[C@H](O)[C@H](O)[C@H]1O[C@@H]1OC[C@H](O)[C@H](O[C@@H]2OC[C@@H](O)[C@H](O)[C@H]2O)[C@H]1O (stereo partly specified),3.82%,,,,2.19% [at 11.2 µM],8.01% [at 11.2 µM]
CC(=O)O[C@H]1[C@H](O)C[C@@]2(C)C(CC[C@]3(C)C2CC=C2C4CC(C)(C)CC[C@]4(C(=O)O)CC[C@]23C)C1(C)C (stereo partly specified),-12.5%,inactive,inactive,,,
CC1(C)[C@@H](O[C@H]2O[C@H](C(=O)O)[C@@H](O)[C@H](O)[C@H]2O[C@@H]2O[C@H](C(=O)O)[C@@H](O)[C@H](O)[C@H]2O)CC[C@]2(C)[C@H]3C(=O)C=C4[C@@H]5C[C@@](C)(C(=O)O)CC[C@]5(C)CC[C@@]4(C)[C@]3(C)CC[C@@H]12,-7.67%,inactive,inactive,,,
C/C=C(/C)C(=O)O[C@@H]1C[C@@H](OC(=O)/C(C)=C\C)[C@@]2(C)C3C(=O)C=C(C)C2C3C1(C)C,-3.57%,inactive,inactive,,,
CC/C=C\C[C@H]1C(=O)C=C[C@@H]1CCCCCCCC(=O)O,-8.93%,inactive,inactive,,,
C=C1CC(=O)C2OC2(C)CC2OC(=O)C(=C)C2C(O)C1OC(=O)/C(C)=C\C (stereo unspecified),,inactive,inactive,16.6 µM (active),,
CCOC(=O)C1(CCOc2ccccc2)CCN(Cc2ccc(O)c(Cl)c2)CC1,3.67%,inactive,inactive,,,
C=C(C)C1CCC2(C(=O)O[C@@H]3O[C@H](CO[C@@H]4O[C@H](CO)[C@@H](O)[C@H](O)[C@H]4O)[C@@H](O)[C@H](O[C@@H]4O[C@@H](C)[C@H](O)[C@@H](O)[C@H]4O)[C@H]3O)CCC3(C(=O)O)C(CCC4C5(C)CCC(O)C(C)(C)C5CCC43C)C12 (stereo partly specified),-13.7%,inactive,inactive,,,
COC(=O)C1=CO[C@@H](O[C@@H]2O[C@H](CO)[C@@H](O)[C@H](O)[C@H]2O)[C@H]2[C@@H]1C=C[C@]21C=C([C@H](C)OC(=O)/C=C/c2ccc(O[C@@H]3O[C@H](CO)[C@@H](O)[C@H](O)[C@H]3O)cc2)C(=O)O1,-1.79%,inactive,inactive,,,
C[C@@H]1O[C@@H](OC2C(O[C@H]3[C@H](O[C@H]4CC[C@@]5(C)C(CC[C@]6(C)C5CC=C5C7CC(C)(C)CC(O)[C@]7(C)CC[C@]56C)C4(C)C)O[C@H](C(=O)O)[C@@H](O)[C@@H]3O)OC(CO)C(O)C2O)[C@H](O)[C@H](O)[C@H]1O (stereo partly specified),-6.11%,inactive,inactive,,,
C=C1CC2C3(C)C=CC(=O)OC(C)(C)C3CC(OC(C)=O)C2(C)C2C(=O)OC(C)C(=O)C12C (stereo unspecified),15.3%,inactive,inactive,,,
CC1=CCC[C@@H]2[C@](CCc3ccoc3)(C(=O)O)[C@H](C)CC[C@@]12C,-28.2%,inactive,inactive,,,
COc1cc(C(=O)OC[C@@]2(O)CO[C@@H](O[C@H]3[C@H](Oc4ccc(C(=O)O)cc4OC)O[C@H](CO)[C@@H](O)[C@@H]3O)[C@@H]2O)ccc1O,-13.7%,inactive,inactive,,,
O=C(O)/C=C/c1ccc(O[C@@H]2O[C@H](CO)[C@@H](O)[C@H](O)[C@H]2O)cc1,-3.82%,inactive,inactive,,,
CC(=O)OCCC(C)CCC1C(C)(O)CCC2C(C)(C)CCCC21C (stereo unspecified),6.87%,inactive,inactive,,,
CC(C)=CCC[C@](C)(O[C@@H]1O[C@H](CO[C@@H]2OC[C@H](O)[C@H](O)[C@H]2O)[C@@H](O)[C@H](O)[C@H]1O)[C@H]1CC[C@]2(C)[C@@H]1[C@H](O)C[C@@H]1[C@@]3(C)CC[C@H](O[C@@H]4O[C@H](CO)[C@@H](O)[C@H](O)[C@H]4O[C@@H]4O[C@H](CO)[C@@H](O)[C@H](O)[C@H]4O)C(C)(C)[C@@H]3CC[C@]12C,9.67%,inactive,inactive,,,
CC1CCCC(O)CCC/C=C/c2cc(OS(=O)(=O)O)cc(O)c2C(=O)O1 (stereo unspecified),-19.8%,inactive,inactive,,,
C=CCC1=C[C@]2(OC)[C@H](C)[C@@H](c3ccc4c(c3)OCO4)O[C@]2(OC)CC1=O,1.53%,inactive,inactive,,,
